Experimental data from PubChem BioAssay AID432 (Sanford-Burnham Center for Chemical Genomics, 2006).
Among all 64,000 compounds or so, about 15 (0.02%) were called active. How the calls were made is not given here. Only a sample is shown. Results with a measured potency or affinity are listed apart.

molecular target: Bcl-2-related protein A1 (Mus musculus) (UniProt Q07440); assay: displacement of Bid BH3 peptide from Bfl-1 – biochemical, fluorescence polarization, FITC-Bid, mouse, primary screen (AID 432); conditions: at 20 µM, active compounds read high
Sequence (Q07440 whole entry, looked up): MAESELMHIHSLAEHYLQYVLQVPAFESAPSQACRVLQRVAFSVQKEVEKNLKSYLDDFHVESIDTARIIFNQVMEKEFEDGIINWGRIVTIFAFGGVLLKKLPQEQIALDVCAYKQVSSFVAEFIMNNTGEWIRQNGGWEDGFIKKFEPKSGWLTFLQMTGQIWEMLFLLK

displacement, inactive:
COC(=O)C(C)n1cnc2c(cnn2-c2ccc(Cl)cc2)c1=O (configuration not stated) 1.6%
CCCCCNC(=O)C(C#N)c1nc2ccccc2nc1N1CCCC1 (configuration not stated) 34.3%
Cn1c(SCc2ccccc2Cl)nnc1-c1cnccn1 -5.3%
COc1ccccc1OC(=O)c1ccc(SC)cc1OC -2.3%
Cc1cc(OCC(=O)Nc2cc(-c3nn4c(C)nnc4s3)ccc2C)ccc1Cl 10%
O=C1c2ccccc2C(Nc2ccc(S(=O)(=O)N3CCOCC3)cc2)N1c1cccnc1 (configuration not stated) 8.2%
N#CC1=C(N)OC2=C(C(=O)CCC2)C1c1ccsc1 (configuration not stated) -2.3%
Cc1csc2ncc(C(=O)Nc3cccc(C(F)(F)F)c3)c(=O)n12 -2%
Cc1ccc(-n2cccc2C(=S)N=P(N(C)C)(N(C)C)N(C)C)cc1 22.3%
Cc1ccccc1OCC(=O)NCCN(C)C -12%
CCCN1Cc2cccc(C(=O)Nc3ccc4c(c3)OCO4)c2C1=O -7.1%
COc1ccc(CCNC(=O)CSc2nnc(Cn3c(=O)sc4ccccc43)n2C)cc1OC 4.6%
O=C(c1ccc(Br)o1)N(Cc1ccccc1)c1ccccn1 -6.6%
Cn1c(=O)[nH]c(=O)c2c1nc(N1CCN(c3ccccc3)CC1)n2CCSc1ncccn1 4.5%
FC(F)(F)c1cccc(N2CCN(c3ccc4nnc(-c5ccccc5)n4n3)CC2)c1 0.4%
Fc1ccc(-c2nnc3ccc(N4CCCC4)nn23)cc1 -8.2%
COc1ccc2cnn(CCOc3ccccc3)c(=O)c2c1OC -3.4%
CCCn1c(SCC(=O)NCc2ccco2)nc2c1c(=O)n(C)c(=O)n2C -5.1%
CCOC(=O)C(NC(C)=O)(Nc1ccc(S(=O)(=O)Nc2onc(C)c2C)cc1)C(F)(F)F (configuration not stated) -2.1%
Cc1ccc(Nc2nc(C)cc(C)n2)c(Br)c1 -3.3%
CC(C)(C)NC(=O)NC(=O)COC(=O)C1CC(=O)N(Cc2ccccc2)C1 (configuration not stated) -5.1%
CCCCCOc1ccc(/C=c2\sc3ncnn3c2=O)cc1 -9%
Cc1csc(NC(=O)CSc2nnc(-c3ccco3)n2C)n1 -7.7%
COC(=O)c1[nH]c2ccc(C)cc2c1NC(=O)CN1CCCCC1C (configuration not stated) -1.2%
COc1ccccc1CNc1ncnc2c1cnn2-c1ccccc1 -2.9%
CN(C(=O)COC(=O)COc1ccccc1F)C1CCS(=O)(=O)C1 (configuration not stated) -1.5%
C=CCn1c(C)cc(C(=O)CSc2nnc(NCc3ccccc3)s2)c1C 3.3%
CCOc1ccccc1C(=O)NCc1ccc2c(c1)OCO2 2.9%
COc1ccc(NC(=O)C23CCC(C)(C(=O)C2)C3(C)C)cc1 (configuration not stated) -1.2%
COC(=O)c1cn(C(=O)OC)c2ccccc12 -6.7%
Oc1ccc(C=Nc2cccc3ncccc23)c(O)c1 4.8%
Nc1ccc2ncccc2c1 -3.5%
COc1cccc(OC)c1-c1nn2c(-c3ccco3)nnc2s1 -0.8%
COc1ccc(-c2nnc3sc(-c4ccccc4OC)nn23)cc1 0.2%
COc1cccc(OC)c1-c1nn2c(-c3ccccc3Cl)nnc2s1 -6.5%
CCOc1ccc(-c2nnc3sc(-c4c(OC)cccc4OC)nn23)cc1 7.5%
CSc1nnc(-c2ccccc2)n1C -1.8%
CCC(=O)N1CCc2cc(S(=O)(=O)CCC(=O)NCc3cccs3)ccc21 3.1%
CC(=O)Nc1ccc(NCC(O)COc2ccccc2)cc1 (configuration not stated) 9.6%
CC(=O)N1CCc2cc(S(=O)(=O)NCCC(=O)N3CCN(c4ccccn4)CC3)ccc21 0.4%
Cc1cc(=O)n2ncnc2n1COCCO -8.2%
COCC(C)NC(=O)CCS(=O)(=O)c1nc(-c2ccc(OC)cc2)cc(C(F)(F)F)n1 (configuration not stated) 6.4%
Cc1cc(NC(=O)CCS(=O)(=O)c2nc(-c3ccccc3)cc(C(F)(F)F)n2)no1 -3%
CCOC(=O)CCS(=O)(=O)c1nc(-c2ccccc2)cc(C(F)(F)F)n1 37.1%
CCOC(=O)c1cnn2c(C)cc(-c3ccc(F)cc3)nc12 -7.8%
CCC(=O)N1c2ccccc2-c2nnc(SC)nc2OC1c1ccc(OC)c(OC)c1 (configuration not stated) 0.1%
COc1cc(OC)c(C2Oc3nc(SC)nnc3-c3ccccc3N2C(C)=O)cc1OC (configuration not stated) 3.4%
CC(=O)NC1C(=O)N=C(SCC(=O)NCc2ccccc2)NC1=O (configuration not stated) 1.1%
O=c1n(-c2ccccc2)c(=O)n(Cc2ccccn2)n1Cc1ccccn1 -5.3%
Cc1nc2ccc(S(=O)(=O)Nc3ccccc3C)cc2s1 -3.4%
COc1ccc(C(C)=O)c2c(O)cccc12 -0.9%
COc1ccc2c3c(cccc13)OCC2=O 12.2%
CCn1c(N)c(C(=O)NC)sc1=S -2%
Cc1ccc(-c2nnc(COc3cccc(-n4cnnn4)c3)o2)cc1 -4.7%
C=CCn1cc(C(=O)NCCOC)c(=O)c2cc(S(=O)(=O)N(CC)CC)ccc21 1.1%
O=C(NC1CCCCNC1=O)c1ccc(Cl)cc1 (configuration not stated) -4%
CC1(C)CC(=O)C(C=NCCN2CCN(C(=O)CC3CCCC3)CC2)=C(O)C1 -1.8%
O=C1CSC(c2cn(-c3ccccc3)nc2-c2cc3ccccc3oc2=O)N1Cc1ccco1 (configuration not stated) -5.3%
COc1ccc(S(=O)(=O)N[C@@H](CC(C)C)C(=O)O)cc1 -6%
Cc1nc2c(c(=O)n1Cc1ccccc1Cl)c1nc3ccccc3nc1n2Cc1ccco1 -10.7%
N#Cc1c(NC(=O)CSc2nc(-c3ccco3)cc(C(F)(F)F)n2)sc2c1CCCC2 -0.1%
COc1ccc(C(=O)N2CCN(c3nnnn3-c3ccccc3)CC2)cc1OC 3.7%
Cc1cc(Nc2c(C)cccc2C)n2nc(C)nc2n1 -2.1%
COC(=O)c1ccc(C2C(C(=O)Nc3ccc(C)cc3C)=C(C)Nc3ncnn32)cc1 (configuration not stated) -1.9%
CCOC(=O)CN1C(=O)C(C)(C)Oc2ccc(C(=O)NC(C)(C)CC)cc21 -6.4%
Cc1cc(C)cc(N2CC34C=CC(O3)C(C(=O)OCC(=O)NCc3ccco3)C4C2=O)c1 (configuration not stated) -10.1%
Cc1nc2scc(-c3ccccc3)c2c(=O)n1N -4%
COc1ccc(S(=O)(=O)Cc2ccc(C(=O)N3CCN(c4ccc(Cl)cc4)CC3)o2)cc1 -2.7%
Nc1nc(-c2cccc(NS(=O)(=O)c3ccccc3)c2)cs1 5.8%
CN(C)c1nc(NCc2ccccc2)nc(Oc2ccc(=O)[nH]n2)n1 -7.2%
COc1cc(C(c2nnnn2C2CCCC2)N2CCc3ccccc3C2)ccc1O (configuration not stated) -5.3%
Cc1ccnc(NS(=O)(=O)c2ccc(NC(=O)C3CCCCC3C(=O)O)cc2)n1 (configuration not stated) -3.9%
Cc1csc(NC(=O)CCn2c(=O)oc3ccccc32)n1 2.1%
O=C1CC(N(Cc2ccco2)C(=O)Nc2ccc(F)cc2)C(=O)N1c1ccc(F)cc1 (configuration not stated) 1.2%
CCOc1ccc(OCC)c(NC(=O)CSc2nnc(-c3cccnc3)o2)c1 -6%
CCOC(=O)C1CCN(C2CC(=O)N(c3cccc(Cl)c3)C2=O)CC1 (configuration not stated) 5.3%
CCN(CC)C(=O)CSC1=C(C#N)C(c2cccs2)C=C(C)N1 (configuration not stated) 4.6%
O=C(NCCN1C(=O)C2C3C=CC(C3)C2C1=O)NCc1ccccc1 (configuration not stated) 8.8%
CCOC(=O)C1CCCN(C(=O)c2cn(C)c3ccc(S(=O)(=O)N(C)C)cc3c2=O)C1 (configuration not stated) -2.5%
COc1cccc(NC(=O)c2ncn[nH]2)c1 -5.2%
O=C(O)c1ccc(COc2c(F)c(F)cc(F)c2F)cc1 -4%
CCOCCn1c(SCc2cccc(C)c2)nc2c1c(=O)[nH]c(=O)n2C 2.1%
O=C(OCc1cccc2ccccc12)c1ccc2c(=O)[nH]c(CN3CCOCC3)nc2c1 -1.5%
Cc1cc2cc(C(c3nnnn3Cc3ccco3)N3CCc4ccccc43)c(=O)[nH]c2cc1C (configuration not stated) 6.1%
CCOC(=O)Cc1nnc(NC(=O)c2cccc(OCC)c2)s1 -3.8%
CCn1cc(Cl)c(C(=O)Nc2nc3ccccc3n2CCN2CCCCC2)n1 7.6%
O=C(Nc1c(C(=O)N2CCCCC2)cnn1-c1ccccc1)c1ccccc1 1.1%
O=C1CCCCCN1C(=O)c1cccc(C(=O)N2CCCCCC2=O)c1 -3.4%
CCOCC(=O)N1CCCC(C(=O)OCC)C1 (configuration not stated) 5.1%
COC(=O)c1cc(=O)[nH]c(SCc2cccc(C)c2)n1 -9.3%
CC(C)CCNC(=O)NC(=O)COc1ccccc1C#N -1.9%
CCCS(=O)(=O)N1CCCC(C(=O)NCCN(CC)c2ccccc2)C1 (configuration not stated) -0.1%
CCCN1C(=O)CC(c2ccco2)Sc2ccccc21 (configuration not stated) -8.4%
CN(C)S(=O)(=O)c1ccc(C(=O)Nc2ccc(F)cc2F)cc1 -3.7%
O=S(=O)(c1ccccc1)c1cccc(S(=O)(=O)N2CCCCC2)c1 -8.3%
CC1=C(C(N)=O)C(c2cccc(O)c2)n2nc(CCCO)nc2N1 (configuration not stated) -2.3%
O=C(c1ccccc1S(=O)(=O)NCc1ccccc1)N1CCCCC1 -2.9%
